For part of these data: Potency and affinity values are given separately. Calls of active or inactive are those of the source.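 How the source made its calls, unless noted: active means fitted half-maximal concentration within the tested dose range, moderate curve steepness, a statistically real signal drop, and little compound fluorescence or tag-binding interference; inactive means the rest.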
Columns and labels:
[1] = target: Cell division control protein 42 homolog (Homo sapiens) (UniProt P60953); assay: activated mutant Cdc42 GTP-binding inhibitors, dose response, biochemical, multiplex bead flow cytometry, Bodipy-FL-GTP (AID 1333)
[2] = target: Cell division control protein 42 homolog (Homo sapiens) (UniProt P60953); assay: wildtype Cdc42 GTP-binding inhibitors, dose response, biochemical, multiplex bead flow cytometry, Bodipy-FL-GTP (AID 1334;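 active means fitted half-maximal concentration within the tested range, moderate curve steepness, significant signal drop, and little compound fluorescence or bead-linkage interference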); settings: bead-based flow cytometry, Bodipy-FL-GTP binding to GST-Cdc42; at 100 µM (top of the series) unless noted
[3] = target: GTPase HRas (Homo sapiens) (UniProt P01112); assay: inhibitors of GTP binding to wildtype Ras, dose response, biochemical, multiplex bead flow cytometry (AID 1335;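 active means fitted half-maximal concentration within 10 nM to 100 µM, steepness 0.5 to 2, significant signal drop, low assay interference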); settings: bead-based flow cytometry, Bodipy-GTP binding to GST-Ras; at 100 µM (top of the series) unless noted
[4] = test system: Ras-related protein Rab-7a (dog), GTP binding; assay: Rab7 GTP binding inhibitors, potency, dose response, biochemical, wildtype, multiplex bead flow cytometry (AID 1336; call rule not given here)
[5] = target: Ras-related C3 botulinum toxin substrate 1 (Homo sapiens) (UniProt P63000); assay: wildtype Rac1 GTP binding inhibitors, dose response, biochemical, multiplex bead flow cytometry (AID 1340;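 active means dose curve with midpoint inside tested range, moderate steepness, plateau gap beyond fit error, low compound glow and bead-link interference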); settings: GST-Rac1 beads, Bodipy-FL-GTP binding; at 100 µM (top of the series) unless noted
[6] = target: GTPase HRas (Homo sapiens) (UniProt P01112); assay: activated Ras mutant GTP binding inhibitors, dose response, biochemical, multiplex bead flow cytometry (AID 1341;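 active means dose-response curve with midpoint inside the tested range, moderate steepness, significant amplitude and little compound fluorescence or bead-attachment interference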;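 further: GST-tagged constitutively activated Ras mutant immobilized on beads and multiplexed with other GTPases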)

Sequence of GTPase HRas (Homo sapiens) (P01112 whole entry, looked up): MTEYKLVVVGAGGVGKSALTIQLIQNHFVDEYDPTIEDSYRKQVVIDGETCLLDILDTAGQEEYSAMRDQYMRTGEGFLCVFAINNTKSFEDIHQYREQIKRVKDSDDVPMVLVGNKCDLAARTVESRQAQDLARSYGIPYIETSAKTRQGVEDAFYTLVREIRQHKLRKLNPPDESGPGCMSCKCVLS
Sequence of Cell division control protein 42 homolog (Homo sapiens) (P60953 whole entry, looked up): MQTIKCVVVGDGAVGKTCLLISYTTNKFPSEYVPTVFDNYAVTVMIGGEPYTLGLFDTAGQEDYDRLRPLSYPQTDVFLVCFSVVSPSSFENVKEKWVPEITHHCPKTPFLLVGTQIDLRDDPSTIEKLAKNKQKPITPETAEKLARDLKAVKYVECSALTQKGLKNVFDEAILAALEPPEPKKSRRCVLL

Row | Structure (SMILES) | outcome [1] | fluorescence, percent of control (lower = inhibition) [2] | GTP binding, percent of control [3] [%] | outcome [4] | GTP binding signal, raw median fluorescence (lower = inhibition) (MCF (arbitrary fluorescence units)) [5] | outcome [6]
1 | O=C(N/N=C/c1ccc(-c2ccccc2[N+](=O)[O-])o1)c1cncc(Br)c1 | inactive | 44.2% | 55.2 | inactive | 150 | inactive
2 | CN(/N=C/C=C/c1ccccc1)C1=NS(=O)(=O)c2ccccc21 | inactive | 40.3% | 51.8 | inactive | 124 | inactive
3 | O=C(CSc1ccc2nnc(-c3ccccn3)n2n1)Nc1ccc2c(c1)OCO2 | inactive | 39.5% | 53.4 | inactive | 120 | inactive
4 | COC(=O)COc1ccc(/C=N/NC(=O)c2ccc(N(Cc3ccccc3)S(C)(=O)=O)cc2)cc1 | inactive | 39.7% | 55.5 | inactive | 124 | inactive
5 | COc1ccc(-c2cc(C(F)(F)F)n3nc(C(=O)O)cc3n2)cc1OC | inactive | 30.7% | 67.7 | inactive | 140 | inactive
6 | C=CCc1ccc(OCc2ccc(C(=O)O)o2)c(OC)c1 | inactive | 58.9% | 86.5 | inactive | 31.4 | inactive
7 | O=c1/c(=C/c2ccc(CNS(=O)(=O)c3ccccc3)o2)sc2n1CCN=2 | inactive | 29% | 63.2 | inactive | 119 | inactive
8 | O=c1c2ccc([N+](=O)[O-])cc2ncn1CCOc1ccccc1 | inactive | 48.1% | 95.3 | inactive | 188 | inactive
9 | COc1cccc(-n2c(SCC(=O)NCCC3=CCCCC3)nc3n[nH]c(C)c3c2=N)c1 | inactive | 70.4% | 132 | inactive | 140 | inactive
10 | CC(C)(C)CC(=O)NC(=S)NCc1ccco1 | inactive | 41.6% | 90.5 | inactive | 312 | inactive
11 | Cc1ccc(C2=NN(CCC(=O)NCc3ccc4c(c3)OCO4)C(=O)CC2)cc1 | inactive | 51.3% | 60.2 | inactive | 207 | inactive
12 | CCc1nnc(NC(=O)CSc2nnc(CNc3ccc(F)cc3)n2C2CCCCC2)s1 | inactive | 52% | 72.6 | inactive | 0 | inactive
13 | O=C(Oc1c(Br)cc(C(=S)N2CCOCC2)cc1Br)c1ccc(Cl)cc1 | inactive | 29.7% | 85 | inactive | 217 | inactive
14 | CCNC(=S)N(Cc1cccs1)Cc1cc2cc(OCC)ccc2[nH]c1=O | inactive | 45% | 66 | inactive | 0 | inactive
15 | Cc1cc(C(=O)NNC(=S)NC(C)c2ccccc2)c2ccccc2n1 (stereo not given) | inactive | 95.6% | 177 | inactive | 197 | inactive
16 | CCCc1cc(N2CCN(C(=O)c3ccco3)CC2)n2c(nc3ccccc32)c1C#N | inactive | 34.7% | 79 | inactive | 240 | inactive
17 | Cc1noc(NS(=O)(=O)c2ccc(NC(=O)CSc3nnc4c(n3)[nH]c3ccccc34)cc2)c1C | inactive | 21.2% | 32.7 | inactive | 41.2 | inactive
18 | CCOc1ccccc1C(=O)Nc1cccc(-c2ccc3nncn3n2)c1 | inactive | 33.5% | 73.1 | inactive | 194 | inactive
19 | COc1ccccc1OCCn1cc(C(=O)O)c2ccc(C)cc21 | inactive | 47.9% | 184 | inactive | 55.5 | inactive
20 | Cc1cc(-c2n[nH]c(=S)n2/N=C/c2cccc([N+](=O)[O-])c2)n[nH]1 | inactive | 35% | 51 | inactive | 102 | inactive

Row | Structure (SMILES) | outcome [1] | fluorescence, percent of control (lower = inhibition) [2] | GTP binding, percent of control [3] [%] | outcome [4] | GTP binding signal, raw median fluorescence (lower = inhibition) (MCF (arbitrary fluorescence units)) [5] | outcome [6]
21 | COc1ccc(C(=O)Nc2nc3ccccc3[nH]2)cc1S(=O)(=O)N1CCOCC1 | inactive | 32.9% | 73.9 | inactive | 197 | inactive
22 | COc1ccc(OCc2c(C)cccc2C)c(C(=O)O)c1 | inactive | 58.3% | 203 | inactive | 55 | inactive
23 | CCOC(=O)Cn1nnnc1CN(Cc1cccs1)Cc1cc2cc(C)ccc2[nH]c1=O | inactive | 98.4% | 178 | inactive | 187 | inactive
24 | NC1=NC(=O)/C(=C/c2cn(CCC(=O)O)nc2-c2ccc(Cl)cc2)S1 | inactive | 18.2% | 42.4 | inactive | 65.5 | inactive
25 | S=c1[nH]nc(-c2ccc3ccccc3n2)n1-c1ccccc1Cl | inactive | 45.1% | 60.2 | inactive | 165 | inactive
26 | O=C(O)c1cccnc1SCc1ccccc1Cl | inactive | 103% | 119 | inactive | 88.1 | inactive
27 | O=C(COn1nnc2ccc(Cl)cc21)NCc1ccccc1 | inactive | 89.6% | 154 | inactive | 183 | inactive
28 | O=c1cc(N2CCc3ccccc3C2)[nH]c(=O)n1-c1ccc(Cl)cc1 | inactive | 43.6% | 92.9 | inactive | 267 | inactive
29 | O=C(CSc1n[nH]c(=O)[nH]c1=O)N/N=C/c1ccccc1 | inactive | 49.5% | 61.4 | inactive | 197 | inactive
30 | CCCCn1c(O)c(/C=C/C=C/C=Nc2ccccc2)sc1=S | inactive | 29.8% | 68.3 | inactive | 216 | inactive
31 | Cc1ccc(C(=O)Nn2c(O)c(C=C3N=c4ccccc4=N3)sc2=S)cc1 | inactive | 47.7% | 50.4 | inactive | 129 | inactive
32 | COc1cc2[nH]c(=S)nc(NCc3cccs3)c2cc1OC | inactive | 29.5% | 67.6 | inactive | 161 | inactive
33 | O=C(O)C1CCCN1C(=O)OCc1ccccc1 (stereo not given) | inactive | 108% | 188 | inactive | 235 | inactive
34 | Cc1cc(C)n2nc(SCCOc3ccc(F)cc3)nc2n1 | inactive | 42.7% | 78.4 | inactive | 166 | inactive
35 | COc1ccc(CC(=O)Nc2ccc(C(=O)Nc3nccs3)cc2)cc1OC | inactive | 36.7% | 75.2 | inactive | 163 | inactive
36 | O=c1c2ccccc2nc2c3ccccc3cnn12 | inactive | 46.9% | 88.4 | inactive | 175 | inactive
37 | O=C(O)c1ccccc1C(=O)OCc1ccc(F)cc1F | inactive | 89.8% | 106 | inactive | 72.5 | inactive
38 | CN(C)c1ccc(/C=C/c2ccc3c4ccccc4ccc3[n+]2-c2ccccc2)cc1 | inactive | 40% | 69.7 | inactive | 236 | inactive
39 | CCOc1ccc(C2=Nn3c(nnc3-c3ccco3)SC2)cc1 | inactive | 33.2% | 75.2 | inactive | 179 | inactive
40 | Cc1ccc(CSCc2ccc(C(=O)O)o2)cc1 | inactive | 50.3% | 74.2 | inactive | 28.2 | inactive

Row | Structure (SMILES) | outcome [1] | fluorescence, percent of control (lower = inhibition) [2] | GTP binding, percent of control [3] [%] | outcome [4] | GTP binding signal, raw median fluorescence (lower = inhibition) (MCF (arbitrary fluorescence units)) [5] | outcome [6]
41 | N#C/C(=C\c1ccc(-c2ccc(C(=O)O)cc2)o1)c1nc2ccccc2[nH]1 | inactive | 168% | 221 | inactive | 144 | inactive
42 | CSc1nc2ccc(NC(=O)C3CC(=O)N(Cc4ccco4)C3)cc2s1 (stereo not given) | inactive | 34% | 75.3 | inactive | 195 | inactive
43 | CC(C)Nc1nnc(SCC(=O)Nc2ccc3c(c2)C(=O)c2ccccc2C3=O)s1 | inactive | 43.2% | 50.9 | inactive | 0 | inactive
44 | CN(C)CCN(C(=O)c1ccc(N2C(=O)CCC2=O)cc1)c1nc2cc3c(cc2s1)OCO3 | inactive | 35.7% | 79.3 | inactive | 261 | inactive
45 | COc1cc(C)c2c(c1C=O)Oc1c(c(C)c(O)c3c1C(O)OC3=O)OC2=O (stereo not given) | inactive | 54.3% | 102 | inactive | 135 | inactive
46 | COC(=O)c1cccc(Nc2cc(C)nc(-c3ccccc3O)n2)c1 | inactive | 43.1% | 54.2 | inactive | 148 | inactive
47 | COc1ccc(OCCSc2nc3nc(C)cc(C)n3n2)cc1 | inactive | 45.5% | 87.4 | inactive | 178 | inactive
48 | CCOC(=O)c1nn(-c2ccccc2)c(=O)cc1SC(C)C | inactive | 51.2% | 61.6 | inactive | 204 | inactive
49 | Cc1ccc(OCc2ccc(C(=O)Nc3nc4ccccc4n3Cc3ccccc3)o2)c([N+](=O)[O-])c1 | inactive | 48.5% | 60.3 | inactive | 193 | inactive
50 | Nc1[nH]n2c(=O)c3c(nc2c1N=Nc1ccc(Cl)cc1)CCCC3 | inactive | 61.6% | 49.2 | inactive | 188 | inactive
51 | CCOc1cccc(Nc2cc3n(c(=O)n2)CCc2cc(OC)c(OC)cc2-3)c1 | inactive | 32% | 71.9 | inactive | 186 | inactive
52 | O=C(O)c1cccnc1Oc1ccc2c(c1)OCO2 | inactive | 76.8% | 92 | inactive | 55.2 | inactive
53 | N#Cc1c2nc3ccccc3nc2n2cc(NC(=O)c3ccc(F)cc3)ccc12 | inactive | 49.3% | 64.8 | inactive | 158 | inactive
54 | COc1cccc(OC)c1-c1nn2c(-c3cc(-c4ccccc4)n[nH]3)nnc2s1 | inactive | 131% [at 33.3 µM] | 1380 | inactive | 438 [at 33.3 µM] | inactive
55 | C=CCSc1nc(N)c(C#N)c(-c2ccc(C)cc2)c1C#N | inactive | 35% | 83.1 | inactive | 262 | inactive
56 | Cn1c(N/N=C/c2cccs2)nc2c1c(=O)n(Cc1ccccc1)c(=O)n2C | inactive | 39.1% | 51.7 | inactive | 143 | inactive
57 | COCCN1C(=O)/C(=C/c2ccc(N3CCCC3)cc2)SC1=S | inactive | 64.2% | 106 | inactive | 311 | inactive
58 | CCOc1cc(/C=C2\SC(=O)N=C2N)ccc1O | inactive | 40.7% | 81 | inactive | 174 | inactive
59 | CC(C)OCCCn1c(=NC(=O)c2ccncc2)c(C#N)cc2c(=O)n3ccccc3nc21 | inactive | 88.2% | 160 | inactive | 161 | inactive
60 | N#C/C(=C\c1cccnc1)c1nc2ccccc2[nH]1 | inactive | 32.6% | 82.7 | inactive | 251 | inactive

From PubChem BioAssay
